E coli Lon inh = inhibitors of E. coli Lon protease. P0A9M0. purified E. coli Lon protease, fluorescence polarization. inhibition, % at 7.94 µM. actives 0.42% (n = 360,000). AID 602123; in the data active = inhibition above about 13%, passing the limit was not always enough
BCLXL inh = blocks human Bcl-xL binding to Bim BH3 peptide; Q07817; GST-Bcl-xL / FITC-Bim BH3 peptide fluorescence polarization; inhibition, % at 10.9 µM; actives 0.7% (n = 320,000); AID 2129;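 active = inhibition above the mean of all tested compounds plus 3 SD, cutoff set per campaign, cut at about 30% in these data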;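 note: inhibitors lower millipolarization by displacing the labeled peptide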
MCL1 BIM primary = disrupts human MCL1 binding to BIM-BH3 peptide; actives 0.68% (n = 320,000); inhibition, % at 10.9 µM; Q07820; AID 2057; GST-MCL1 / FITC-Bim-BH3 fluorescence polarization;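 active = inhibition above the mean inhibition of all tested compounds plus 3 SD, set per campaign, cut at about 40% in these data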;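 note: higher means more loss of mP so more displacement of Bim peptide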
MEX-5 binding = C. elegans MEX-5 TCR-2 RNA binding activity | activity score (negative = inhibition of binding), % at 10 µM | AID 1832 | MEX-5/FITC-TCR2 RNA binding, fluorescence polarization; hits give low values | actives 0.38% (n = 300,000) | Q9XUB2;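 active = inhibition past about -25% in most replicates, and total fluorescence under double the plate's negative control median, limit read from the data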
EBV gp42 block = EBV gp42 inhibition. Q1HVG2. Fluorescence polarization binding assay, mP read-out. inhibition, % (tested at 21.74 µM). actives 0.42% (n = 220,000). AID 1085; in the data active = inhibition above about 50%
Target sequence (Q1HVG2 whole entry, looked up): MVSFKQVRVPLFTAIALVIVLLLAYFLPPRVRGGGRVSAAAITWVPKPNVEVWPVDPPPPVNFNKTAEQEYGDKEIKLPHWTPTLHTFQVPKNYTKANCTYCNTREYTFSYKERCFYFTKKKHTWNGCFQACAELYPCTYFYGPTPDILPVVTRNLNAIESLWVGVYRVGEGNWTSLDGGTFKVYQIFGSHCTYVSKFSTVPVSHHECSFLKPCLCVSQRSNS
GLD-1 RNA inh = GLD-1-TGE RNA interaction inhibition (C. elegans). actives 0.44% (n = 320,000). purified GLD-1 + fluorescein TGE RNA, fluorescence polarization. inhibition, % at 5.96 µM. Q17339;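 active = percent inhibition above a per-plate cutoff, the plate mean of test compounds plus 3 SD, cut at about 30% in these data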
Target sequence (Q17339 whole entry, looked up): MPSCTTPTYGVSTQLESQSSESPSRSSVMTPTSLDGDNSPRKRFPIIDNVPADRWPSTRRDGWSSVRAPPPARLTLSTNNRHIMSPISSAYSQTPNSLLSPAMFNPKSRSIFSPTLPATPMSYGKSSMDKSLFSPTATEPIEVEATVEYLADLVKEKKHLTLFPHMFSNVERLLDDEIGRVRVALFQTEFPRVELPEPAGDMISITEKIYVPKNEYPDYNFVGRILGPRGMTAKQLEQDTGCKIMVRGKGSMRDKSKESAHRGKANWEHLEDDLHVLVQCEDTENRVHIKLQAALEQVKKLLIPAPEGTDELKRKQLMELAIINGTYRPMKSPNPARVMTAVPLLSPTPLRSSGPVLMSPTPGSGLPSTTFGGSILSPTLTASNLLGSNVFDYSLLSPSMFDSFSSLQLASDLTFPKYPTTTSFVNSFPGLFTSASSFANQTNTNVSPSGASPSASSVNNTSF
GLD-1 TGE cf = confirmation of C. elegans GLD-1 TGE RNA binding inhibitors; shares compounds with GLD-1 RNA inh; GLD-1/FL-TGE RNA fluorescence polarization, biochemical; inhibition, % at 5.96 µM; actives 10% (n = 550);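 active = average inhibition across triplicates above the hit cutoff set in the primary screen, cut at about 32% in these data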
Each line names hits and unclear results; the compound was inactive in the other large screens (follow-up assays come after a bar, where shown). An excerpt weighted towards active compounds, which were near 1.4% of everything screened.

Oc1cc(NCCc2cccnc2)cc2cccnc12	GLD-1 RNA inh 39 (no result: BCLXL inh, MCL1 BIM primary, MEX-5 binding, EBV gp42 block) | GLD-1 TGE cf inactive
O=C(COC(=O)c1ccc(Br)cc1)NCc1ccccc1	GLD-1 RNA inh 41 | GLD-1 TGE cf inactive
O=C(/C=C/c1ccc(Cl)cc1)NCc1cccs1	GLD-1 RNA inh 65.5 | GLD-1 TGE cf inactive
CCC12OC(=N)C(C#N)(C1C)C(C#N)(C#N)C(c1ccccc1)O2 (centres undefined)	GLD-1 RNA inh 32.8 | GLD-1 TGE cf inactive
N#CCCn1cc(C=O)c(-c2cccs2)n1	GLD-1 RNA inh 69 | GLD-1 TGE cf inactive
COCCNC(=O)CSc1nnc(NC(=O)C2CC(=O)N(c3ccccc3OC)C2)s1 (centres undefined)	none (no result: EBV gp42 block)
O=C1OCC/C1=C\c1ccc(O)cc1	none
CCn1c(COc2ccccc2)nnc1SCC(=O)CC(=O)Nc1ccccc1OC	GLD-1 RNA inh 34.7 | GLD-1 TGE cf inactive
CCCn1nnnc1SCC(=O)N1C(C)CCCC1C (centres undefined)	none (no result: EBV gp42 block)
CCN(CC)c1ccc(N=Nc2nn(C)c(C)c2[N+](=O)[O-])cc1	none
Cc1cc(/C=C(\C#N)c2nnc(N3CCOCC3)n2-c2ccccc2)c(C)n1-c1ccccc1	GLD-1 RNA inh 49 (no result: E coli Lon inh) | GLD-1 TGE cf inactive
COc1ccc(C(=O)OCC(=O)c2ccc3[nH]c(=O)[nH]c3c2)c(OC)c1OC	none (no result: BCLXL inh, MCL1 BIM primary, MEX-5 binding, EBV gp42 block)
C=CCOC(=O)C(C#N)c1nc2ccccc2nc1N1CCN(c2ccccc2OC)CC1 (centres undefined)	none
CSc1nc(SCCO)c2sc3nc(-c4ccco4)c4c(c3c2n1)CC(C)(C)OC4	none (no result: BCLXL inh, MCL1 BIM primary, GLD-1 RNA inh)
CCOC(=O)c1cc2c(ccn2C)n1CC(=O)N1CCN(c2cccc(C(F)(F)F)c2)CC1	GLD-1 RNA inh 40 | GLD-1 TGE cf 47
CC(=O)Nc1ccc2nc3ccccc3nc2c1	BCLXL inh 59, MCL1 BIM primary 50, GLD-1 RNA inh 48 | GLD-1 TGE cf 34
Cc1ccc2nc(N(CCCN(C)C)C(=O)c3ccc(S(=O)(=O)N4CCCCCC4)cc3)sc2c1	none (no result: EBV gp42 block)
N=C1C(c2nc3ccccc3s2)=C(O)CN1c1ccccc1	none
Cc1ccc(/C=C2/NC(=O)N(Cc3ccccc3F)C2=O)o1	GLD-1 RNA inh 34 | GLD-1 TGE cf inactive
O=C(C1CCN(S(=O)(=O)c2ccccc2)CC1)N1CCCCCC1	none (no result: BCLXL inh, MCL1 BIM primary, EBV gp42 block, GLD-1 RNA inh)
O=[N+]([O-])c1cccc(COc2ncnc3cc([N+](=O)[O-])ccc23)c1	none
Cc1cc(C)n2c(=O)[nH]nc2c1	none (no result: BCLXL inh, MCL1 BIM primary, MEX-5 binding, EBV gp42 block, GLD-1 RNA inh)
Cc1nc(-c2ccccc2)sc1C(=O)NN	none
Cc1ccc(OCC(=O)c2ccc(Cl)s2)c([N+](=O)[O-])n1	GLD-1 RNA inh 30.7 | GLD-1 TGE cf inactive
CC1(C)CC(OC(=O)c2ccco2)CC(C)(C)N1O	BCLXL inh 43, GLD-1 RNA inh 35 | GLD-1 TGE cf inactive
Cc1ccc(/C=C/c2nc3ccccc3[nH]2)o1	BCLXL inh 40, GLD-1 RNA inh 32 | GLD-1 TGE cf inactive
CC(=O)Nc1ccc(C(=O)CN2CCN(c3ccccc3)CC2)cc1	none (no result: EBV gp42 block)
O=C(Nc1cc(Cl)ccc1-n1cncn1)c1cc(F)c(F)c(F)c1F	none (no result: EBV gp42 block)
O=C(CN1CCCCCCC1)Nc1cc(Cl)cc(Cl)c1	GLD-1 RNA inh 32.8 | GLD-1 TGE cf inactive
Nc1cccc2c1C(=O)N(C(=O)c1cccc(S(=O)(=O)N3CCCCCC3)c1)C2=O	GLD-1 RNA inh 37.7 | GLD-1 TGE cf inactive
COc1ccc(S(=O)(=O)N2CCCCCC2)cc1C(=O)N1CCN(C(C)=O)CC1	none (no result: BCLXL inh, MCL1 BIM primary, MEX-5 binding, EBV gp42 block, GLD-1 RNA inh)
Cc1cc(C(=O)CCC(=O)NCC(=O)Nc2c(C)cccc2C)c(C)s1	none (no result: BCLXL inh, MCL1 BIM primary, MEX-5 binding, EBV gp42 block)
CCOc1cc(C2C(C#N)=C(N)OC3=C2C(=O)CC(C)(C)C3)cc([N+](=O)[O-])c1O (centres undefined)	none
COc1ccc(C)cc1NC(=O)c1cccc(-c2ccc(OC(C)=O)cc2)c1	none (no result: EBV gp42 block)
Cc1cc(NC(=O)/C=C/c2ccccc2Cl)n(-c2nc3ccccc3[nH]2)n1	GLD-1 RNA inh 34 | GLD-1 TGE cf inactive
CCOC(=O)CSc1nnc(CSc2nc(C)cc(C)n2)n1Cc1ccco1	GLD-1 RNA inh 35.6 | GLD-1 TGE cf inactive
Clc1ccc(SCc2cn3ccccc3n2)cc1	none
CCOC(=O)CC1Sc2ccccc2NC1=S (centres undefined)	none
Cc1ccc(-c2cn3cccnc3n2)cc1NC(=O)c1cccs1	GLD-1 RNA inh 30.8 | GLD-1 TGE cf inactive
Cc1cc(C)n2nc(SCc3cc(=O)oc4cc(C)c(C)cc34)nc2n1	none (no result: E coli Lon inh)
O=C(CC1N=C2c3ccccc3N=C(SCc3ccc(Cl)cc3)N2C1=O)NCc1ccco1 (centres undefined)	GLD-1 RNA inh 39.5 (no result: MEX-5 binding) | GLD-1 TGE cf inactive
CC12CCC(C(=O)OC3CCCCC3)(OC1=O)C2(C)C (centres undefined)	none (no result: EBV gp42 block)
CCn1c(CSc2nnc(-c3cccnc3)n2-c2ccccc2C)nc2cc(C(=O)O)ccc21	BCLXL inh 30, GLD-1 RNA inh 46 (no result: E coli Lon inh, MEX-5 binding) | GLD-1 TGE cf inactive
O=C1CCCC2=C1C(c1ccccc1)CC(=O)N2c1ccc(F)cc1F (centres undefined)	none (no result: MEX-5 binding)
Clc1ccccc1/C=N/NC1=Nc2cccc3cccc1c23	GLD-1 RNA inh 48.3 | GLD-1 TGE cf inactive
Nc1cccc2c1C(=O)N(Cc1cccc(Cl)c1)C2=O	GLD-1 RNA inh 32.0 | GLD-1 TGE cf 38.8
Cc1ccc(S(=O)(=O)N[C@H](C(=O)Oc2ccc3c(C(F)(F)F)cc(=O)oc3c2)c2ccccc2)cc1	E coli Lon inh 19.8, BCLXL inh 45.3, MCL1 BIM primary 45.3, GLD-1 RNA inh 50.4 | GLD-1 TGE cf 44.3
CSc1ccc(CN(C)CC(=O)NC(C)c2ccccc2)cc1 (centres undefined)	GLD-1 RNA inh 54 | GLD-1 TGE cf inactive
COc1ccc(CN2CC(=O)N3[C@H]4c5ccccc5OC[C@@H]4[C@H](c4ccccc4)[C@]3(C)C2=O)cc1	GLD-1 RNA inh 45 (no result: MEX-5 binding, EBV gp42 block) | GLD-1 TGE cf inactive
CCOC(=O)C1CC(=O)c2cc(OC)c(OC)cc2C1 (centres undefined)	GLD-1 RNA inh 60.3 | GLD-1 TGE cf inactive
CO/N=C\Cc1oc(=O)c(NC(=O)c2ccccc2)cc1C(=O)OC	BCLXL inh 36.0, GLD-1 RNA inh 36.6 | GLD-1 TGE cf inactive

Screening data (PubChem BioAssay)
